The values below come from PubChem BioAssay (Tox21).

SMILES strings stand for the structures. Unmarked numbers belong to inactive results. Inconclusive results are not listed. Activity calls are given as the source filed them. Unless noted, calls follow the shape of the dose curve; as a rule, active = well fitted curve in the direction sought with a large enough effect in the repeat runs; inconclusive = weak or mixed curves; inactive = no such curve, though single readings can be large; an effect the other way counts as inactive or inconclusive.

The target in assay [1] is Progesterone receptor (Homo sapiens) (UniProt P06401). In words: qHTS assay to identify small molecule agonists of the progesterone receptor (PR) signaling pathway (AID 1346784; calls by dose curve; also: nearly all actives have a fitted effect of over 30% in size). The method in brief:
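Fluorescence from LiveBLAzer B/G FRET substrate cleavage (2 hr, RT) reported PR activation in PR-UAS-bla HEK 293T cells treated 16 hr at 37C/5% CO2 with compounds; medium contained 2% charcoal-stripped FBS.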

The target is the same in assay [2]. In words: qHTS assay to identify small molecule antagonists of the progesterone receptor (PR) signaling pathway (AID 1346795; active = well fitted inhibition curve with a large enough effect in the signal ratio in the repeat runs, not every such curve was filed as active; the % refers to the signal ratio; also: potency is read from the fitted curve at half-maximal effect). The method in brief: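 Fluorescence intensity measured 2 hr after adding beta-lactamase FRET substrate to PR-UAS-bla HEK293T cells that had been co-treated 16 hr with compound and 1 nM R5020 (final concentration) in 2% charcoal-stripped FBS.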

Assay [3] can be described thus: qHTS assay to identify small molecule agonists of the TGF-beta/Smad signaling pathway - cell viability counter screen (AID 1346829). Also: top concentration of the series differs between compounds; nearly all actives have a fitted effect of over 45% in size. The method, boiled down: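 Same-well cytotoxicity: CellTiter-Glo added after the 2 hr room-temperature beta-lactamase substrate step, luminescence measured 30 min later; cells had 5 hr of compound at 37 C.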
Assay [4] is described as follows: qHTS assay to identify small molecule agonists of the TGF-beta/Smad signaling pathway (AID 1346859; active = well fitted activation curve with a large enough effect in the signal ratio in the repeat runs, not every such curve was filed as active; the % refers to the signal ratio; also: series mostly up to about 77 µM). The method in brief:
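After overnight seeding, SBE-bla HEK 293T cells are dosed with compounds in DMSO and kept 5 hr at 37 C, 5% CO2. LiveBLAzer-type FRET substrate is then applied for 2 hr at room temperature.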

Assay [5] can be described thus: Human pregnane X receptor (PXR) small molecule agonists, qHTS cell viability counter screen (AID 1346977). Also: nearly all actives have a fitted effect of over 50% in size. Also: potency is read from the fitted curve at half-maximal effect. The method in brief: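 Viability counter screen: CellTiter-Fluor signal in PXR-Luc HepG2 cells, 24hr compound exposure, 37C, 5% CO2.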
Assay [6] is described as follows: Caspase-3/7 induction in HepG2 cells by small molecules, qHTS assay (AID 1346978). Also: nearly all actives have a fitted effect of over 15% in size. The method, boiled down:
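Wild-type HepG2 cells, 2,000/well, settled 5 hr at 37 C and 5% CO2, then compound-treated for 17 hr; caspase-3/7 activity read by luminescent Caspase-Glo 3/7 after 30 min at room temperature.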

A short description of assay [7]: Caspase-3/7 induction in CHO-K1 cells by small molecules, qHTS assay (AID 1346980). Also: nearly all actives have a fitted effect of over 15% in size. The method in brief: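 Wild-type CHO-K1 cells exposed to compounds for 17hr at 37 C, 5% CO2. Caspase-3/7 activity then measured by Caspase-Glo 3/7 luminescence after 30min at room temperature.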
Assay [8] in a line: Caspase-3/7 induction in HepG2 cells by small molecules, qHTS cell viability counter screen (AID 1346981). Also: series mostly up to about 92 µM; nearly all actives have a fitted effect of over 30% in size. The method, boiled down: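 In this quantitative HTS counter screen, compounds delivered in DMSO were left on unmodified HepG2 cells for 16 hr at 37 C. Viability was then determined fluorometrically with CellTiter-Fluor, in parallel with caspase-3/7 induction in the same wells.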

The target in assay [9] is Nuclear receptor subfamily 1 group I member 2 (Homo sapiens) (UniProt O75469). In words: Human pregnane X receptor (PXR) small molecule agonists, qHTS assay (AID 1346982). Also: nearly all actives have a fitted effect of over 35% in size. Also: potency is read from the fitted curve at half-maximal effect. The method in brief: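 Reporter HepG2 cells expressing PXR-Luc are cultured in charcoal-stripped FBS (5%), treated with compounds for 24 hr at 37 C, and assayed by ONE-Glo luminescence after 30 min at room temperature.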

Assay [10] deals with Nuclear receptor subfamily 1 group I member 2 (Rattus norvegicus) (UniProt Q9R1A7). Briefly: Rat pregnane X receptor (rPXR) activation by small molecules, qHTS assay (AID 1346983). Also: nearly all actives have a fitted effect of over 20% in size. To be noted: rPXR luciferase reporter cells, One-Glo luminescence, 24 h; max activation: hits give high values. The method in brief: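 Cell-based rPXR activation assay: rPXR cells, 2,000 per well, rested 5hr at 37 C, then exposed to compounds in DMSO for 24 hr at 37 C. Luciferase activity read by One-Glo luminescence after 30 min at room temperature.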

For assay [11], the target named is Nuclear receptor subfamily 1 group I member 2 (Homo sapiens) (UniProt O75469). In words: CYP3A4 induction through human pregnane X receptor (PXR) by small molecules, qHTS assay (AID 1346984). Also: nearly all actives have a fitted effect of over 40% in size. The method, boiled down: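 Induction measured in HepG2-based DPX-2 cells co-expressing human PXR and a CYP3A4 promoter-driven luciferase. After a 24-hour compound exposure, cells received CYP3A4 luciferin substrate at 3uM final for 3 hours, and light output was then recorded.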

The target is the same in assay [12]. In words: Human pregnane X receptor (PXR) activation by small molecules, qHTS assay (AID 1346985). Also: nearly all actives have a fitted effect of over 40% in size. The method in brief:
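DPX-2 cells (HepG2 co-transfected with a PXR response element and a CYP3A4-promoter luciferase construct) were seeded at 2,000 per well, rested 5 hr at 37C, then exposed to DMSO-dissolved compounds for 24 hr. Activation was read as luciferase luminescence.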

For assay [13], the target named is Cytochrome P450 2D6 (Homo sapiens) (UniProt P10635). In words: Cytochrome P450 Family 2 Subfamily D Member 6 (CYP2D6) small molecule antagonists: luciferase reporter qHTS assay (AID 1671196). Also: nearly all actives have a fitted effect of over 50% in size. Also: potency is read from the fitted curve at half-maximal effect. The method, boiled down: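 Test chemicals meet CYP2D6 plus proluciferin substrate (10 min, RT); NADPH regenerating solution then drives turnover for 1 h. Detection reagent halts the reaction; luminescence measured after 20 min.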

Assay [14] deals with Cytochrome P450 2C19 (Homo sapiens) (UniProt P33261). In words: Cytochrome P450 Family 2 Subfamily C Member 19 (CYP2C19) small molecule antagonists: luciferase reporter qHTS assay (AID 1671197). Also: nearly all actives have a fitted effect of over 65% in size. Also: potency is read from the fitted curve at half-maximal effect. The method, boiled down: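 Quantitative high-throughput screen of the Tox21 library using CYP2C19 with proluciferin substrate. Reaction: NADPH regeneration, 37C, 1 h, after 10 min compound preincubation at room temperature. Readout: luminescence.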

The nature of assay [15]: qHTS assay to identify small molecule antagonists of the progesterone receptor (PR) signaling pathway - cell viability counter screen (AID 1346798). Also: series mostly up to about 92 µM; nearly all actives have a fitted effect of over 50% in size. The method in brief:
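CellTiter-Glo luminescence; PR-UAS-bla HEK293T, 3,000 cells/well; compound + R5020, 16 hr, 37C/5% CO2; 30 min RT before read.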

Assay [16] in a line: qHTS assay to identify small molecule agonists of the progesterone receptor (PR) signaling pathway - cell viability counter screen (AID 1346799; calls by dose curve; also: nearly all actives have a fitted effect of over 45% in size). The method, boiled down:
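In parallel with the beta-lactamase readout, cytotoxicity toward PR-UAS-bla HEK293T cells was measured by CellTiter-Glo luminescence following 16 hr compound incubation in 2% charcoal-stripped FBS medium.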

Assay [17] is described as follows: qHTS assay to identify small molecule antagonists of the TGF-beta/Smad signaling pathway - cell viability counter screen (AID 1346824). Also: nearly all actives have a fitted effect of over 50% in size. The method in brief:
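SBE-bla HEK 293T cells, incubated overnight, then compound plus 0.25 ng/mL TGF-beta1 (stock added) for 5 hr at 37 C. Viability was read in the same wells by CellTiter-Glo luminescence after 30 min at room temperature.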

For assay [18], the target named is Thyrotropin-releasing hormone receptor (Homo sapiens) (UniProt P34981). Briefly: qHTS assay to identify small molecule antagonists of the thyrotropin-releasing hormone receptor (TRHR) signaling pathway (AID 1346877; active = well fitted inhibition curve with a large enough effect in the repeat runs, not every such curve was filed as active; also: series mostly up to about 51 µM). The method, boiled down:
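Kinetic fluorescence (3 min, 1 s resolution) following stimulation with TRH at 1 nM final; HEK293 cells bearing human TRHR; 5 min compound preincubation at RT; concentration-response over 15 points, triplicates.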

Assay [19] has the same target. Briefly: qHTS assay to identify small molecule agonists of the thyrotropin-releasing hormone receptor (TRHR) signaling pathway (AID 1346891; calls by dose curve;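 also: HEK293 cells expressing TRHR with calcium dye readout; series mostly up to about 58 µM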). The method in brief:
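Compounds were tested as agonists at 15 concentrations, in triplicate, on TRHR-Hek293 cells; calcium-sensitive dye fluorescence was recorded for 3 min following addition.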

Assay [20] is described as follows: Caspase-3/7 induction in CHO-K1 cells by small molecules, qHTS cell viability counter screen (AID 1346979). Also: nearly all actives have a fitted effect of over 35% in size. Also: potency is read from the fitted curve at half-maximal effect. The method, boiled down: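 Viability readout by fluorescence (CellTiter-Fluor) on wild-type CHO-K1 cells exposed for 16hr at 37C and 5% CO2 to compounds delivered in DMSO; reagent incubated 1hr before reading.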
% is scaled to controls: 0 for no effect and ±100 for the full control effect.

Chain of Cytochrome P450 2C19 (Homo sapiens) (P33261 whole entry, looked up): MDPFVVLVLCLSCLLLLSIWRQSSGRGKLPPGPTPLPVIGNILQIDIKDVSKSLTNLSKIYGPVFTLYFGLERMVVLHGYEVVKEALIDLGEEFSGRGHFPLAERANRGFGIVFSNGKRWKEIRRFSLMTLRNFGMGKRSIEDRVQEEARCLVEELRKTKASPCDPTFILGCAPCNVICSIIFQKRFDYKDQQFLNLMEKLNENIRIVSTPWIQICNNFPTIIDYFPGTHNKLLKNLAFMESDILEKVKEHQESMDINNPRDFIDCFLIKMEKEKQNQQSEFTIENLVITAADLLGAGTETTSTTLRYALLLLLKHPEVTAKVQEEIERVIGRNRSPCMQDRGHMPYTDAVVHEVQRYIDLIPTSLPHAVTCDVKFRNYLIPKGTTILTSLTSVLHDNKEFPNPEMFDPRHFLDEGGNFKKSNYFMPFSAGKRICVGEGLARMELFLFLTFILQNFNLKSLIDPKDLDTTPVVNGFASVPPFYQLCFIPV
Chain of Cytochrome P450 2D6 (Homo sapiens) (P10635 whole entry, looked up): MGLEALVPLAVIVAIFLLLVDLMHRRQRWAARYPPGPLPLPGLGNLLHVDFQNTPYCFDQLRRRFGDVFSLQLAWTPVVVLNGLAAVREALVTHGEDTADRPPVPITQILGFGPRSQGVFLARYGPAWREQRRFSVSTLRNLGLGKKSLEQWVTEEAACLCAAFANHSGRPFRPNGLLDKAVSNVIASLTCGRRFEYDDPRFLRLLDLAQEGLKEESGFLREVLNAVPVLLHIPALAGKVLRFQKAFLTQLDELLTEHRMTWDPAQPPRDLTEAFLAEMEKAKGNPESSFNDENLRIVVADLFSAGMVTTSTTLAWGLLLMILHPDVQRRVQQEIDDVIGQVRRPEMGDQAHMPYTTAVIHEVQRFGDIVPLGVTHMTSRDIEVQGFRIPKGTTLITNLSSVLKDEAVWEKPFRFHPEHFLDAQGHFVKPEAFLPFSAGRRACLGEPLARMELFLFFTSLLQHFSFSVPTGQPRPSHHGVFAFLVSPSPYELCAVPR
Chain of Thyrotropin-releasing hormone receptor (Homo sapiens) (P34981 whole entry, looked up): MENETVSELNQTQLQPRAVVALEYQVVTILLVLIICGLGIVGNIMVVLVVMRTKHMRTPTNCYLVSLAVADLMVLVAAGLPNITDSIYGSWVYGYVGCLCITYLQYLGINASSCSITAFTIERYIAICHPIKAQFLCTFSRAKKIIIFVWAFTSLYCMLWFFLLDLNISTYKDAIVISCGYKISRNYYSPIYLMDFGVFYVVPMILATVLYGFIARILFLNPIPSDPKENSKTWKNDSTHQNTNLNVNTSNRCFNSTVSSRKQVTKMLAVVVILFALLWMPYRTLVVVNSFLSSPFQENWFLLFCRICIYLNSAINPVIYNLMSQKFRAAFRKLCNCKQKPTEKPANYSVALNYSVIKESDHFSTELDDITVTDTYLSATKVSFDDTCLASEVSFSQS
Chain of Nuclear receptor subfamily 1 group I member 2 (Homo sapiens) (O75469 whole entry, looked up): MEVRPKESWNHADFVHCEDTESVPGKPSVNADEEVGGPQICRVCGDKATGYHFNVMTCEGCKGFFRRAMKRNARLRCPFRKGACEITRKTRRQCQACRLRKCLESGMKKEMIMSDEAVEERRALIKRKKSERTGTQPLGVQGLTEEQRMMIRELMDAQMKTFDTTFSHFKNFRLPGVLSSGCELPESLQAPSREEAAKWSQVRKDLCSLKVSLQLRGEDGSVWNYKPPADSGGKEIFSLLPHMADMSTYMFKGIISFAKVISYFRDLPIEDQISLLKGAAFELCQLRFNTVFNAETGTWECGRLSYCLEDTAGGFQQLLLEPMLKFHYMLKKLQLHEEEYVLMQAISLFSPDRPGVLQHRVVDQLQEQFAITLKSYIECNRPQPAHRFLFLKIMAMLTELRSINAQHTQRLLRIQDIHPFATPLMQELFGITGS
Chain of Progesterone receptor (Homo sapiens) (P06401 whole entry, looked up): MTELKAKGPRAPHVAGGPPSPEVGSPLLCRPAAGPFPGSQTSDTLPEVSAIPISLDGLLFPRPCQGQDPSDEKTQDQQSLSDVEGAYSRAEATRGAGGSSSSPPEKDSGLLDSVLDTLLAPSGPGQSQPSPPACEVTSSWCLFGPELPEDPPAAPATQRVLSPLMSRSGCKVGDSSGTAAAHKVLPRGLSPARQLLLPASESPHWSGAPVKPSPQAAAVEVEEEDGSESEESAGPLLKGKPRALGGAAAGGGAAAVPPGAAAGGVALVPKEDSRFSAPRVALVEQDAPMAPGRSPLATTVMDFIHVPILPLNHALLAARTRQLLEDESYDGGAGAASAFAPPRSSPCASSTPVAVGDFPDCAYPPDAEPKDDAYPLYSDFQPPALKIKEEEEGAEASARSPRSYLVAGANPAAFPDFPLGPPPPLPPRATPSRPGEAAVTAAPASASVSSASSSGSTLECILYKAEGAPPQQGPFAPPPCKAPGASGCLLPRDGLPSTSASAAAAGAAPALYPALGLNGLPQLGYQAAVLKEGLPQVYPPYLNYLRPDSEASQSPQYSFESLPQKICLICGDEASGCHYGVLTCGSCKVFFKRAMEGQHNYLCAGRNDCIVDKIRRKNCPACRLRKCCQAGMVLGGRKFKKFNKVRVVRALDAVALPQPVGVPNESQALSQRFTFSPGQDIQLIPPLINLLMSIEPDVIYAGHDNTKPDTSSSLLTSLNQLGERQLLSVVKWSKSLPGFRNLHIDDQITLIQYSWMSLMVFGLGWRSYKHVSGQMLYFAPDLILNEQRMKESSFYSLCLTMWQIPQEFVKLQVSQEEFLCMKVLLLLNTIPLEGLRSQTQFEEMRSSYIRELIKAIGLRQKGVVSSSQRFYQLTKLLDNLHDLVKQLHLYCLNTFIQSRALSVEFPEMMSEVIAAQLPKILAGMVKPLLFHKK
Chain of Nuclear receptor subfamily 1 group I member 2 (Rattus norvegicus) (Q9R1A7 whole entry, looked up): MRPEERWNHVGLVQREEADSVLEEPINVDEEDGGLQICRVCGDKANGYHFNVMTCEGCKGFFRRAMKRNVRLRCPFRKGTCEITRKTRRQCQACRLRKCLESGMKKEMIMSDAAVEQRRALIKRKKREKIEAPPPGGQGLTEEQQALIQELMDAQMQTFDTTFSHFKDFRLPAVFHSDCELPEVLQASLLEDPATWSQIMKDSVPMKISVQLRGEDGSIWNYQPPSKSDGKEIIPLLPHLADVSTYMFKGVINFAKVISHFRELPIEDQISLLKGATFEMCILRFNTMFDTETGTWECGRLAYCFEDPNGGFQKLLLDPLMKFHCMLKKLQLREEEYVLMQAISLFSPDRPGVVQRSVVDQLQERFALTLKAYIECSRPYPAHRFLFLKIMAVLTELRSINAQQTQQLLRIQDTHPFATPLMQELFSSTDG

With `CCCCCCCCCCCCCCNCCO`, the outcome in [1] was inactive. In addition, the Potency result in assay [2], in assay [3], in assay [4], in assay [5], in assay [6] and in assay [7] was “inactive” each time. The Potency entry in assay [8], in [9], in [11], in assay [12] and in [14] was “inactive” throughout. Besides, in assay [10], the max activation is 11.2%. Moreover, the Potency in assay [13] was 3.09 µM (active).
With `Oc1ccc(-c2ccccc2)c(Cl)c1`, the result in assay [1] was inactive. Moreover, the Potency entry in assay [15], in assay [16], in assay [17], in [3], in [4] and in assay [18] was “inactive” throughout. Further, the Potency entry in assay [19], in assay [5], in assay [6] and in [8] was “inactive” in each case. Moreover, the figures for the Potency in assay [9] and in assay [14] were 24.3 µM (active) and 22.4 µM (active), respectively.
As for `CCCCOCC`, in assay [1], the call was inactive. Further, the Potency result in assay [2], in [16], in assay [3], in [4], in assay [5] and in [6] was “inactive” in each case. The Potency result in assay [20], in [7], in [8], in assay [9], in [13] and in assay [14] was “inactive” in each case.
Regarding `C[Si](C)(C)Cl`, the result in assay [1] was inactive. Further, the Potency entry in assay [15], in [16], in assay [17], in assay [3], in [4] and in [5] was “inactive” in each case. For the same compound, the Potency entry in [6], in assay [20], in assay [7], in [8], in assay [9] and in assay [13] was “inactive” in each case.
For `O=Nc1ccc(NO)cc1`, in [1], the call was inactive. Also, the Potency entry in assay [15], in assay [16], in assay [17], in assay [3], in [4] and in assay [18] was “inactive” each time. For the same compound, the Potency result in [19], in assay [5], in [6], in assay [7] and in [13] was “inactive” in each case. Further, in assay [20], the Potency was 63.6 µM (active).
Consider `CCCCCCC(C)OC(=O)COc1nc(F)c(Cl)c(N)c1Cl` (centres undefined), for which, in [1], the compound was classed as inactive. The Potency entry in [15], in [16], in assay [17], in [3], in [4] and in assay [18] was “inactive” in each case. Moreover, the Potency entry in [19], in [5], in assay [20], in assay [7], in [8] and in [9] was “inactive” throughout. The Potency in assay [14] is 4.48 µM (active).
As to `CC(C(O)c1ccccc1)N(C)CCOC(c1ccccc1)c1ccccc1` (centres undefined), in assay [1], the compound was called inactive. Also, the Potency in [2] was 23.7 µM (active); in assay [5], 29.8 µM (active); in [9], 7.5 µM (active); in [13], 0.174 µM (active). Besides, the Potency result in assay [3], in assay [18], in [19] and in assay [7] was “inactive” each time.
Consider `CCNc1nc(NC(C)CC)nc(OC)n1` (centres undefined), for which the call in assay [1] was inactive. Besides, the Potency entry in [15], in [16], in [17], in assay [3], in assay [4] and in [18] was “inactive” each time. In addition, the Potency entry in assay [5], in [6], in assay [20], in [7], in [8] and in assay [13] was “inactive” each time. In addition, the Potency in assay [9] was 24.3 µM (active); in assay [14] it was 7.96 µM (active).
